In ChEMBL document CHEMBL3988442, “University of Dundee, Small-Polar-MMV Screening Library” (2021):
In all, about 69,000 compounds went through this assay and about 950 (1.4%) showed an effect of 50% or more. The sample as a whole holds a higher share of strong results than the screen did.

These molecules were tested on Mycobacterium tuberculosis (assay: Cornell M. t heat shock assay; further: in the data most compounds retested in dose-response had high values).
Format: functional, organism-based
Set-up: dose or concentration left out as unconfirmed

| Structure (SMILES) | Percent Effect |
| --- | --- |
| CC(C)=CCN1C[C@H]2CC[C@@H]1CN(Cc1cc(=O)[nH]c(=O)[nH]1)C2 | 13.63% |
| COc1nc2c(cc1C(=O)N(C)Cc1[nH]nc3c1CCC3)CCC2 | 0.3103% |
| COCCN1CCC2(CC1)CN(C(=O)c1ccco1)CCO2.O=C(O)C(F)(F)F | -23.42% |
| Cc1noc(C)c1CN1CCCCC1c1nc(-c2ccccc2)no1 (centres undefined) | -13.3% |
| Cc1cc(NCCNc2ccc(C#N)cn2)nc(C)n1 | -18.17% |
| COCCN(C)Cc1cc(Cl)ccc1OCC(O)CN1CCCCCC1 (centres undefined) | 4.611% |
| Fc1ccc(CN2CCC3(CC2)CC(c2cccnc2)CO3)cc1.O=C(O)C(F)(F)F.O=C(O)C(F)(F)F (centres undefined) | -26.17% |
| O=C(O)C(F)(F)F.O=C(O)C(F)(F)F.c1cc(CO[C@@H]2CC[C@H]3[C@H]2OCCN3CC2CCOCC2)ccn1 | -2.91% |
| O=C(N1CCCO1)[C@@]12CCO[C@@H]1CCN(Cc1cccs1)C2.O=C(O)C(F)(F)F | -21.11% |
| O=c1[nH]nc(CNCc2ccc(OC34CCCN(CC3)C4)cc2)[nH]1 (centres undefined) | -6.374% |
| NCCc1nc(N(Cc2nccs2)C2CC2)c2ccccc2n1 | -17.4% |
| CCCC1CCCN(Cc2csc(-c3cnn(C)c3)n2)CC1 (centres undefined) | 101.6% |
| c1csc(CCNc2nc(-c3ccncc3)nc3c2CCNCC3)c1 | 10.45% |
| CN(C)c1ccc(NC(=O)NCC2CCOC2)cn1 (centres undefined) | 74.68% |
| COCCN1CCC2(CC1)CC(NC(=O)CN(C)C)c1ccccc1O2.O=C(O)C(F)(F)F.O=C(O)C(F)(F)F (centres undefined) | -9.867% |
| CN1CCOCC2(CCCN(C(=O)c3cnccn3)C2)C1.O=C(O)C(F)(F)F (centres undefined) | -11.83% |
| COc1cc(CNCC(O)c2ccccc2)cc2c1OCO2.Cl (centres undefined) | -7.292% |
| O=C(NC1CCS(=O)(=O)C1)c1cn(C2CC2)c(=O)c2ccccc12 (centres undefined) | 62.62% |
| CC(C)C(=O)N1CCN(C(=O)c2cscn2)[C@H]2CS(=O)(=O)C[C@H]21 | 73.31% |
| COCCN1C(=O)[C@H]2CC[C@@H]1CN(Cc1nnc(-c3ccccc3)o1)C2 | 0.9802% |
| CCN1CCc2cc(-c3cncn3CC(=O)NC(C)(C)C)ccc21.Cl | 19.95% |
| CCCc1nc(NCCCO)c2c(n1)c(C)nn2CC | 24.94% |
| O=C(c1ccon1)N1CCc2ncnc(NCc3cccnc3)c2CC1 | 1.572% |
| O=C(Nc1nc2c(s1)CCC2)NC1CCCC1 | 7.852% |

| Structure (SMILES) | Percent Effect |
| --- | --- |
| O=C(CCc1ccccc1)C1CCCN(Cc2cncn2C2CC2)C1 (centres undefined) | 5.776% |
| Cc1nc(N2CCC(O)(c3ccccc3)CC2)c2c(C)nn(C)c2n1 | 12.95% |
| Cc1cnn(CC2CCCN2Cc2nc(C)c3ccccc3n2)c1 (centres undefined) | 101.6% |
| CCN(C(=O)C(C)S(=O)(=O)Cc1nc(C)no1)c1ccccc1 (centres undefined) | -1.269% |
| Cl.Cn1nc(C2CCCN(Cc3ccc(F)c(F)c3)C2)c2nccnc21 (centres undefined) | -15.39% |
| Cc1cccc(C2CCCN2S(=O)(=O)N(C)C)n1 (centres undefined) | -7.65% |
| CCS(=O)(=O)N1CC(=O)N(CCCc2ccccc2)CC(O)C1 (centres undefined) | -6.774% |
| CC(=O)N1CCN(Cc2nccs2)CC2(CC(=O)N(C)C2)C1.O=C(O)C(F)(F)F (centres undefined) | -21.46% |
| O=C(O)C(F)(F)F.O=C(O)C(F)(F)F.O=C(c1cscn1)N1CCC2(CN(Cc3ccncc3)C2)C1 | -52.86% |
| O=C(O)C(F)(F)F.O=C(O)C(F)(F)F.O=C(O)C(F)(F)F.c1ccc(CN2CC[C@@H]3O[C@H](COCc4ccncc4)CC[C@@H]32)nc1 | 5.621% |
| Cn1cccc1CN1CCc2ncnc(-c3cccnc3)c2CC1 | -25.32% |
| Cc1nc(N2CCCC2)nc2c1CCN(Cc1ccsc1)CC2.O=C(O)C(F)(F)F | 100.4% |
| COCCn1cc(C(=O)N2CCCC2c2cccc(F)c2)ccc1=O (centres undefined) | -4.621% |
| O=C1N(Cc2ccccc2F)CCCC12CCN(C1CCSCC1)C2 (centres undefined) | 35.05% |
| Cc1nnsc1CN1C[C@H]2CC[C@@H]1CN(Cc1ccccn1)C2 | -2.005% |
| CCSCCNc1cc(C)nc2c(C)c(C)nn12 | 105.5% |
| COCC(=O)N1CCN(Cc2cccnc2)c2ncccc2C1.O=C(O)C(F)(F)F.O=C(O)C(F)(F)F | -17.68% |
| COc1ccc(C)nc1NC(=O)CCc1c(C)nn(C)c1C | -18.22% |
| COC(=O)CC(C)(C)CC(=O)N1CCC(C(F)(F)F)CC1 | -1.161% |
| Cc1cccc(CN2C(=O)CCC23CCN(C(=O)c2ccco2)CC3)n1.O=C(O)C(F)(F)F | -22.73% |
| Cc1ccc(CNC2CC3(CCN(CCO)CC3)c3ccccc32)s1.O=C(O)C(F)(F)F.O=C(O)C(F)(F)F (centres undefined) | 0.5733% |
| O=C(O)C(F)(F)F.O=C(c1ccc[nH]1)N1CCc2onc(COc3cccnc3)c2C1 | 7.093% |
| Cn1cccc1C(=O)N1C[C@H]2CN(CC3CC3)C(=O)[C@H]2C1 | 12.5% |
| CN(Cc1ccnc2ccccc12)C1CCS(=O)(=O)C1.O=C(O)CC(O)(CC(=O)O)C(=O)O (centres undefined) | 6.818% |

| Structure (SMILES) | Percent Effect |
| --- | --- |
| CS(=O)(=O)CC(=O)N1C[C@H]2CCC[C@@]2(COCc2ccccn2)C1.O=C(O)C(F)(F)F | 1.254% |
| Cc1cc(-n2cncn2)n2ncnc2n1 | 61.29% |
| CN(Cc1noc(C2CC2)n1)C1CCN(CCc2cccs2)C1 (centres undefined) | 12.6% |
| Cc1nc2c(Nc3cccc(C#N)c3)nc(N)nc2n1C | 102.2% |
| Cc1cccc(CN2C(=O)CC[C@@H]3[C@H]2CCN3Cc2ccc(C)s2)n1.O=C(O)C(F)(F)F.O=C(O)C(F)(F)F | 6.515% |
| CC(C)NC(=O)N1CCc2ncc(CN3CCOCC3)n2CC1.O=C(O)C(F)(F)F | -16.24% |
| Cl.O=C(Cn1c(-c2ccco2)cc2cccnc21)N1CCCC1 | 2.747% |
| CCc1noc(CNCC2CCCN2c2cccnn2)n1 (centres undefined) | 11.99% |
| Cn1cc(CN2C[C@H]3CCC[C@@]3(COc3ccccn3)C2)cn1.O=C(O)C(F)(F)F.O=C(O)C(F)(F)F | -2.585% |
| CCn1ncnc1CN(C/C=C/c1ccccc1)CCOC | -13.31% |
| Cn1cc(N2CC3(CCN(Cc4nccs4)CC3)OCC2=O)cn1.O=C(O)C(F)(F)F | -26.5% |
| CCC1=N[C@@]2(CC[C@@H]3CN(Cc4ccc(F)cc4)C[C@@H]32)C(=O)N1C.O=C(O)C(F)(F)F | 6.299% |
| CC(=O)Nc1nc(C(=O)Nc2ccc(N3CCCCC3)nc2)cs1 | 50.82% |
| COc1ccc(C(=O)N2Cc3cc(C)ccc3OCC2CN(C)C)cc1.Cl (centres undefined) | -9.159% |
| Cn1nc(CNC(=O)c2ccc(OC(F)(F)F)cc2)c2c1CCOC2 | -19.12% |
| O=C(Nc1c(N2CCCC2)cccc1N1CCCC1)c1cnsn1 | 3.548% |
| Cc1ccc(CNCc2c[nH]nc2C(C)(C)C)c(OC2CCOC2)c1 (centres undefined) | 18.1% |
| CCC1(CC)Cc2ccccc2-c2nc(CN(C)C)nc(O)c21 | 51.81% |
| Cc1cnn(CC2CN(CCS(=O)(=O)C(F)(F)F)CCO2)c1 (centres undefined) | 85.56% |
| c1sc(C2CCCCC2)nc1CN1CCn2c(nnc2C2CC2)C1 | 7.076% |
| CN(C)C(=O)N1CCN(Cc2cnn(C)c2)CC2(CNC(=O)C2)C1.O=C(O)C(F)(F)F (centres undefined) | 0.6854% |
| CNC(=O)CC1CCN(Cc2nc(-c3cccc(Cl)c3)oc2C)CC1 | 52.75% |
| COCCNC(=O)[C@H]1CO[C@H]2CCN(Cc3cccs3)C[C@H]2C1 | 78.89% |
| COC[C@@]12CCC[C@@H]1CN(C(=O)Cc1ccccn1)C2.O=C(O)C(F)(F)F | 12.87% |

| Structure (SMILES) | Percent Effect |
| --- | --- |
| CC(=O)Nc1cc(C2CC2)nn1-c1nc(C)c(C)c(=O)[nH]1 | 27.84% |
| Br.O=C(CN(C1=NCCCC1)c1ccccc1)c1ccc(OC(F)F)cc1 | 95.91% |
| CC(C)N(C)CC(=O)Nc1ccc(-n2ccc(C(N)=O)n2)cc1 | 4.536% |
| O=C(NCCCNc1ccc(C(F)(F)F)cn1)c1ccc(F)cc1 | 26.36% |
| OC(CN(Cc1ccccc1)Cc1ccncc1)c1cccs1 (centres undefined) | -1.892% |
| COCCCN(Cc1cc(O)nc2ccccc12)C(=O)NC(C)C | -0.9795% |
| CC(=O)N1N=C(c2ccccc2)OC1C(=O)NCCN(C(C)C)C(C)C (centres undefined) | 73.05% |
| O=C(N[C@H]1CCCC[C@@H]1O)c1cccc(-c2nc3ccccc3[nH]2)c1 | 55.91% |
| CS(=O)(=O)N1CCC2(CC1)CC(NCC1CC1)c1ccccc12.O=C(O)C(F)(F)F (centres undefined) | 1.272% |
| Cc1noc(C)c1CN1CCO[C@H]2CN(Cc3cncn3C)C[C@H]21.O=C(O)C(F)(F)F.O=C(O)C(F)(F)F | -21.37% |
| CC(C)c1nc(CSc2nnc(C3CC3)n2CC(N)=O)no1 | -3.28% |
| Cc1nc(C2CCNCC2)cc(N(C)Cc2cc3cc(F)ccc3[nH]2)n1 | 81.43% |
| CNc1cc(C)nc(C2CCN(CCO)CC2)n1 | -3.64% |
| Cl.O=C(NCc1cccc(Cl)c1)C1=NOC2(CCNC2)C1 (centres undefined) | -31.4% |
| Cn1cc(C(=O)NCc2cn3c(n2)CN(CC2CCOC2)CC3)cn1.O=C(O)C(F)(F)F.O=C(O)C(F)(F)F (centres undefined) | -28.66% |
| Cc1nc(CNCC2CCCN2c2cccnn2)oc1C (centres undefined) | -4.447% |
| CC(C)Cc1cc(C(=O)NCC(O)CN2CCCCCC2)on1 (centres undefined) | -12.74% |
| Cc1cccc(CN2CCC(Cc3ccccc3F)CC2)n1 | 100.5% |
| CCOC(=O)C1CCN(C(=O)c2cc(Br)ccc2-n2cnnn2)CC1 | 2.973% |
| CC(C)(C)c1coc([C@@H]2COCCN2Cc2c[nH]c3ccccc23)n1 | 25.07% |
| Cc1cc(N(C)C)nc(C2CCCNC2)n1.Cl (centres undefined) | -4.07% |
| CCCC(=O)N1C[C@@H]2CCN(c3cnccn3)C[C@@H]2C1.O=C(O)C(F)(F)F | -8.378% |
